Common to all, as to assay: PBM; 200 nM protein, PBS
Conditions in all cases: dsDNA, one strand shown

Assay [1] addresses CRX (Homo sapiens, UniProt O43186 26-111).
Assay [2] concerns the target CRX (Homo sapiens, UniProt O43186 26-111, E42D).
Assay [3] addresses CRX (Homo sapiens, UniProt O43186 26-111, R41L).
In assay [4] the target is T1, NKX2-4 (Homo sapiens, UniProt Q9H2Z4 175-261, P217L).
T1 sequence: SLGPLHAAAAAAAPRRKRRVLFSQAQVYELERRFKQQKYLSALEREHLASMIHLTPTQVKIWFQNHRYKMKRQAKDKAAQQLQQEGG

For assay [5], the target named is T2, SIX6 (Homo sapiens, UniProt O95475 114-200, L167I).
T2 sequence: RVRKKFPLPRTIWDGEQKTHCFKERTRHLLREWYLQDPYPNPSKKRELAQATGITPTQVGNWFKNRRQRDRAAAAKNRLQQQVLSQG

Assay [6] deals with T3, SIX6 (Homo sapiens, UniProt O95475 114-200, L143V).
T3 sequence: T2 sequence with L30V, I54L

The target in assay [7] is T4, NKX2-4 (Homo sapiens, UniProt Q9H2Z4 175-261, T231S).
T4 sequence: T1 sequence with L43P, T57S

The target of assay [8] is T5, SIX6 (Homo sapiens, UniProt O95475 114-200, H141N).
T5 sequence: T2 sequence with H28N, I54L

Assay [9] addresses T6, SIX6 (Homo sapiens, UniProt O95475 114-200, T165P).
T6 sequence: T2 sequence with T52P, I54L

The target in assay [10] is T7, SIX6 (Homo sapiens, UniProt O95475 114-200, L167M).
T7 sequence: T2 sequence with I54M

Assay [11] deals with T8, NKX2-4 (Homo sapiens, UniProt Q9H2Z4 175-261).
T8 sequence: T1 sequence with L43P

For assay [12], the target named is T9, SIX6 (Homo sapiens, UniProt O95475 114-200, L143M).
T9 sequence: T2 sequence with L30M, I54L

Assay [13] deals with T10, SIX6 (Homo sapiens, UniProt O95475 114-200, L143I).
T10 sequence: T2 sequence with L30I, I54L

Assay [14] has as its target T11, SIX6 (Homo sapiens, UniProt O95475 114-200, T165G).
T11 sequence: T2 sequence with T52G, I54L

The target in assay [15] is T12, SIX6 (Homo sapiens, UniProt O95475 114-200, T139Q).
T12 sequence: T2 sequence with T26Q, I54L

The target of assay [16] is T13, SIX6 (Homo sapiens, UniProt O95475 114-200, T165A).
T13 sequence: T2 sequence with T52A, I54L

Assay [17] concerns the target T14, SIX6 (Homo sapiens, UniProt O95475 114-200, L167V).
T14 sequence: T2 sequence with I54V

Assay [18] has as its target T15, NKX2-4 (Homo sapiens, UniProt Q9H2Z4 175-261, R246Q).
T15 sequence: T1 sequence with L43P, R72Q

For assay [19], the target named is T16, SIX6 (Homo sapiens, UniProt O95475 114-200).
T16 sequence: T2 sequence with I54L

The target in assay [20] is T17, SIX6 (Homo sapiens, UniProt O95475 114-200, T165I).
T17 sequence: T2 sequence with T52I, I54L

In assay [21] the target is HOXC9 (Homo sapiens, UniProt P31274 178-260, K195R).
Chain of HOXC9 (Homo sapiens, UniProt P31274 178-260, K195R) (P31274 178-260 K195R): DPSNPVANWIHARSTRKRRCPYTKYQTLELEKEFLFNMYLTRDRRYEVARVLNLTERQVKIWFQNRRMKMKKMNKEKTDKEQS
Assay [22] concerns the target T18, NKX2-6 (Homo sapiens, UniProt A6NCS4 118-204, R150C).
T18 sequence: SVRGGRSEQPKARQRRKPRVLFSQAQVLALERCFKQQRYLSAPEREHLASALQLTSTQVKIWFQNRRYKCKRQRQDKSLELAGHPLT

The target in assay [23] is HOXC9 (Homo sapiens, UniProt P31274 178-260).
Chain of HOXC9 (Homo sapiens, UniProt P31274 178-260) (P31274 178-260): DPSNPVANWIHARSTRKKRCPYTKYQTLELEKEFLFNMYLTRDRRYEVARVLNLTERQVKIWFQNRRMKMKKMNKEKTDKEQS
Assay [24] has as its target ALX1 (Homo sapiens, UniProt Q15699 118-204, L144V).
Assay [25] deals with HOXC9 (Homo sapiens, UniProt P31274 178-260, R193K).
Chain of HOXC9 (Homo sapiens, UniProt P31274 178-260, R193K) (P31274 178-260 R193K): as the sequence (P31274 178-260) above, with R16K counted along it
The target in assay [26] is ALX1 (Homo sapiens, UniProt Q15699 118-204, L144R).
Chain of ALX1 (Homo sapiens, UniProt Q15699 118-204, L144R) (Q15699 118-204 L144R): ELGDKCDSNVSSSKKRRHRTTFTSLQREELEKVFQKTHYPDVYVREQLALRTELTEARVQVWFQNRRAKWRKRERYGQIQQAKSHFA
Assay [27] deals with HOXC9 (Homo sapiens, UniProt P31274 178-260, R222W).
Chain of HOXC9 (Homo sapiens, UniProt P31274 178-260, R222W) (P31274 178-260 R222W): as the sequence (P31274 178-260) above, with R45W counted along it
In assay [28] the target is ALX1 (Homo sapiens, UniProt Q15699 118-204).
Chain of ALX1 (Homo sapiens, UniProt Q15699 118-204) (Q15699 118-204): as the sequence (Q15699 118-204 L144R) above, with R27L counted along it

Changes are numbered by the printed parent chain.

Chain of CRX (Homo sapiens, UniProt O43186 26-111, R41L) (O43186 26-111 R41L): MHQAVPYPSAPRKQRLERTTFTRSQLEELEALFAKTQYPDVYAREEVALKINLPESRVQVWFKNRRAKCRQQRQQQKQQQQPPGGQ
Chain of CRX (Homo sapiens, UniProt O43186 26-111) (O43186 26-111): as the sequence (O43186 26-111 R41L) above, with L16R counted along it
Chain of CRX (Homo sapiens, UniProt O43186 26-111, E42D) (O43186 26-111 E42D): as the sequence (O43186 26-111 R41L) above, with L16R, E17D counted along it
Chain of ALX1 (Homo sapiens, UniProt Q15699 118-204, L144V) (Q15699 118-204 L144V): as the sequence (Q15699 118-204 L144R) above, with R27V counted along it

As to CAGGCTAG, the binding signal in [1] was 8.3 upbm affinity estimate (log intensity, higher = more binding, comparable within an allelic series); in [2], 8.21 upbm affinity estimate (log intensity, higher = more binding, comparable within an allelic series); in assay [3] it was 8.16 upbm affinity estimate (log intensity, higher = more binding, comparable within an allelic series).
For CGGGTCAC, the binding signal in assay [1] is 7.89 upbm affinity estimate (log intensity, higher = more binding, comparable within an allelic series); in assay [2] it was 8.08 upbm affinity estimate (log intensity, higher = more binding, comparable within an allelic series); in [3], 8.09 upbm affinity estimate (log intensity, higher = more binding, comparable within an allelic series).
AGGCATAA: the binding signal was 10.3 upbm affinity estimate (log intensity, higher = more binding, comparable within an allelic series) in assay [1]; 10.1 upbm affinity estimate (log intensity, higher = more binding, comparable within an allelic series) in [2]; 9.78 upbm affinity estimate (log intensity, higher = more binding, comparable within an allelic series) in assay [3].
Regarding AATCCAAC, the binding signal is 10.9 upbm affinity estimate (log intensity, higher = more binding, comparable within an allelic series) in [1]; 10.8 upbm affinity estimate (log intensity, higher = more binding, comparable within an allelic series) in assay [2]; 10.7 upbm affinity estimate (log intensity, higher = more binding, comparable within an allelic series) in assay [3].
In the case of CAACCTGC, the binding signal is 8.42 upbm affinity estimate (log intensity, higher = more binding, comparable within an allelic series) in assay [1]; 8.42 upbm affinity estimate (log intensity, higher = more binding, comparable within an allelic series) in assay [2]; 8.35 upbm affinity estimate (log intensity, higher = more binding, comparable within an allelic series) in [3].
On to CTTGCTAC, for which the binding signal in assay [1] was 8.21 upbm affinity estimate (log intensity, higher = more binding, comparable within an allelic series); in assay [2], 8.34 upbm affinity estimate (log intensity, higher = more binding, comparable within an allelic series); in assay [3], 8.28 upbm affinity estimate (log intensity, higher = more binding, comparable within an allelic series).
Take CCCTGCGC: the binding signal in assay [4] was 9.21 upbm affinity estimate (log intensity, higher = more binding, comparable within an allelic series); in assay [5], 8.93 upbm affinity estimate (log intensity, higher = more binding, comparable within an allelic series); in assay [6], 8.85 upbm affinity estimate (log intensity, higher = more binding, comparable within an allelic series); in assay [7], 9.11 upbm affinity estimate (log intensity, higher = more binding, comparable within an allelic series); in assay [8] it was 8.92 upbm affinity estimate (log intensity, higher = more binding, comparable within an allelic series); in assay [9], 8.96 upbm affinity estimate (log intensity, higher = more binding, comparable within an allelic series). Also, the binding signal was 8.94 upbm affinity estimate (log intensity, higher = more binding, comparable within an allelic series) in [10]; 9.27 upbm affinity estimate (log intensity, higher = more binding, comparable within an allelic series) in assay [11]; 8.96 upbm affinity estimate (log intensity, higher = more binding, comparable within an allelic series) in assay [12]; 8.9 upbm affinity estimate (log intensity, higher = more binding, comparable within an allelic series) in assay [13]; 8.89 upbm affinity estimate (log intensity, higher = more binding, comparable within an allelic series) in [14]; 8.98 upbm affinity estimate (log intensity, higher = more binding, comparable within an allelic series) in assay [15]. For the same sequence, the binding signal in [16] was 8.88 upbm affinity estimate (log intensity, higher = more binding, comparable within an allelic series); in assay [17] it was 9 upbm affinity estimate (log intensity, higher = more binding, comparable within an allelic series); in assay [18], 9.27 upbm affinity estimate (log intensity, higher = more binding, comparable within an allelic series); in assay [19] it was 8.86 upbm affinity estimate (log intensity, higher = more binding, comparable within an allelic series); in assay [20], 8.88 upbm affinity estimate (log intensity, higher = more binding, comparable within an allelic series).
CCGGTCGA: the binding signal in assay [1] is 8.51 upbm affinity estimate (log intensity, higher = more binding, comparable within an allelic series); in [2], 8.46 upbm affinity estimate (log intensity, higher = more binding, comparable within an allelic series); in assay [3] it was 8.45 upbm affinity estimate (log intensity, higher = more binding, comparable within an allelic series).
In the case of GCTGCCGA, the binding signal in assay [4] was 9.14 upbm affinity estimate (log intensity, higher = more binding, comparable within an allelic series); in assay [21] it was 9.65 upbm affinity estimate (log intensity, higher = more binding, comparable within an allelic series); in [7], 9.11 upbm affinity estimate (log intensity, higher = more binding, comparable within an allelic series); in assay [11], 9.11 upbm affinity estimate (log intensity, higher = more binding, comparable within an allelic series); in [22], 9.17 upbm affinity estimate (log intensity, higher = more binding, comparable within an allelic series); in assay [23], 9.69 upbm affinity estimate (log intensity, higher = more binding, comparable within an allelic series). In addition, the binding signal in assay [24] is 6.5 upbm affinity estimate (log intensity, higher = more binding, comparable within an allelic series); in assay [25] it was 9.57 upbm affinity estimate (log intensity, higher = more binding, comparable within an allelic series); in [26], 6.4 upbm affinity estimate (log intensity, higher = more binding, comparable within an allelic series); in [18], 9.29 upbm affinity estimate (log intensity, higher = more binding, comparable within an allelic series); in [27], 9.8 upbm affinity estimate (log intensity, higher = more binding, comparable within an allelic series); in [28], 6.43 upbm affinity estimate (log intensity, higher = more binding, comparable within an allelic series).
ATTAAGCC: the binding signal in assay [1] is 12.8 upbm affinity estimate (log intensity, higher = more binding, comparable within an allelic series); in assay [2], 12.8 upbm affinity estimate (log intensity, higher = more binding, comparable within an allelic series); in [3], 12.2 upbm affinity estimate (log intensity, higher = more binding, comparable within an allelic series).

Source of the values: PMC11006913.
